Measurements taken from the supplement of paper PMC4466140.

B1: unnamed (peptide)
chain: DLFKPLPEPPTELGR
B2: unnamed (peptide)
chain: DAPASKPSVPPRNYF
B3: unnamed (peptide)
chain: AHFQPQRTAPKPPIS
B4: unnamed (peptide)
chain: VATSTSPKLPPRGKQ

molecular target: AgAbp1; assay: SPOT peptide array binding signal intensity (averaged, normalized) (arbitrary units (background-subtracted, floor 0; scale differs between SH3 domains)); higher = stronger binding of the SH3 domain to the peptide
Method in brief: (§1)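 SH3 domains from four yeast species were expressed as GST fusions in E. coli BL21(DE3) and purified on glutathione Sepharose. Each was incubated at 10 μg/ml overnight at 4°C in TBS-based blocking buffer on cellulose membranes bearing synthetic 15-mer peptides, in which serines replaced cysteines. Bound protein was detected with anti-GST antibody, an HRP anti-mouse secondary and luminol, then imaged and quantified with Genespotter. The binding signal is the normalized, background-subtracted spot intensity averaged over replicates, in arbitrary units that are not the same from one domain to another.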

Binder	SPOT peptide array binding signal intensity
B1	2.5
B2	2.5
B3	2.5

molecular target: AgBbc1; assay: as above
Method in brief: as §1

Binder	SPOT peptide array binding signal intensity
B1	≤ 0
B2	239
B3	89.8

molecular target: AgBem1-D1; assay: as above
Method in brief: as §1

Binder	SPOT peptide array binding signal intensity
B1	≤ 0
B2	2
B3	58.8

molecular target: AgBzz1-D1; assay: as above
Method in brief: as §1

Binder	SPOT peptide array binding signal intensity
B1	22
B2	26.5
B3	16

molecular target: AgBzz1-D2; assay: as above
Method in brief: as §1

Binder	SPOT peptide array binding signal intensity
B1	≤ 0
B2	≤ 0
B3	54.5

molecular target: AgCyk3; assay: as above
Method in brief: as §1

Binder	SPOT peptide array binding signal intensity
B1	1
B2	2.5
B3	≤ 0

molecular target: AgFus1; assay: as above
Method in brief: as §1

Binder	SPOT peptide array binding signal intensity
B1	1
B2	≤ 0
B3	≤ 0

molecular target: AgHof1; assay: as above
Method in brief: as §1

Binder	SPOT peptide array binding signal intensity
B1	≤ 0
B2	≤ 0
B3	3

molecular target: AgHse1; assay: as above
Method in brief: as §1

Binder	SPOT peptide array binding signal intensity
B1	27
B2	≤ 0
B3	18

molecular target: AgLsb1; assay: as above
Method in brief: as §1

Binder	SPOT peptide array binding signal intensity
B1	≤ 0
B2	1080
B3	16.8

molecular target: AgLsb4; assay: as above
Method in brief: as §1

Binder	SPOT peptide array binding signal intensity
B1	5
B2	69.5
B3	0.5

molecular target: AgMyo5; assay: as above
Method in brief: as §1

Binder	SPOT peptide array binding signal intensity
B1	≤ 0
B2	≤ 0
B3	954

molecular target: AgNbp2; assay: as above
Method in brief: as §1

Binder	SPOT peptide array binding signal intensity
B1	≤ 0
B2	45
B3	3970

molecular target: AgRvs167; assay: as above
Method in brief: as §1

Binder	SPOT peptide array binding signal intensity
B1	0.333
B2	13.2
B3	0.583

molecular target: AgSho1; assay: as above
Method in brief: as §1

Binder	SPOT peptide array binding signal intensity
B1	1410
B2	1
B3	≤ 0

molecular target: AgSla1-D1-D2; assay: as above
Method in brief: as §1

Binder	SPOT peptide array binding signal intensity
B1	≤ 0
B2	≤ 0
B3	≤ 0

molecular target: AgSla1-D3; assay: as above
Method in brief: as §1

Binder	SPOT peptide array binding signal intensity
B1	≤ 0
B2	≤ 0
B3	1

molecular target: CaAbp1-D1; assay: as above
Method in brief: as §1

Binder	SPOT peptide array binding signal intensity
B1	≤ 0
B2	17.5
B3	65.5

molecular target: CaAbp1-D2; assay: as above
Method in brief: as §1

Binder	SPOT peptide array binding signal intensity
B1	≤ 0
B2	3
B3	33.8

molecular target: CaBbc1; assay: as above
Method in brief: as §1

Binder	SPOT peptide array binding signal intensity
B1	≤ 0
B2	962
B3	743

molecular target: CaBem1-D1; assay: as above
Method in brief: as §1

Binder	SPOT peptide array binding signal intensity
B1	≤ 0
B2	≤ 0
B3	958

molecular target: CaBzz1-D1; assay: as above
Method in brief: as §1

Binder	SPOT peptide array binding signal intensity
B1	≤ 0
B2	190
B3	779

molecular target: CaBzz1-D2; assay: as above
Method in brief: as §1

Binder	SPOT peptide array binding signal intensity
B1	≤ 0
B2	5.75
B3	136

molecular target: CaCyk3; assay: as above
Method in brief: as §1

Binder	SPOT peptide array binding signal intensity
B1	≤ 0
B2	34.5
B3	≤ 0

molecular target: CaFus1; assay: as above
Method in brief: as §1

Binder	SPOT peptide array binding signal intensity
B1	7
B2	≤ 0
B3	≤ 0

molecular target: CaHof1; assay: as above
Method in brief: as §1

Binder	SPOT peptide array binding signal intensity
B1	1
B2	≤ 0
B3	≤ 0

molecular target: CaHse1; assay: as above
Method in brief: as §1

Binder	SPOT peptide array binding signal intensity
B1	16
B2	≤ 0
B3	2.5

molecular target: CaLsb1; assay: as above
Method in brief: as §1

Binder	SPOT peptide array binding signal intensity
B1	≤ 0
B2	35
B3	≤ 0

molecular target: CaLsb4; assay: as above
Method in brief: as §1

Binder	SPOT peptide array binding signal intensity
B1	≤ 0
B2	427
B3	23

molecular target: CaMyo5; assay: as above
Method in brief: as §1

Binder	SPOT peptide array binding signal intensity
B1	≤ 0
B2	≤ 0
B3	33.6

molecular target: CaNbp2; assay: as above
Method in brief: as §1

Binder	SPOT peptide array binding signal intensity
B1	≤ 0
B3	3970

molecular target: CaRvs167; assay: as above
Method in brief: as §1

Binder	SPOT peptide array binding signal intensity
B1	6.67
B3	12.8

molecular target: CaRvs167-3; assay: as above
Method in brief: as §1

Binder	SPOT peptide array binding signal intensity
B1	≤ 0
B3	≤ 0

molecular target: CaSho1; assay: as above
Method in brief: as §1

Binder	SPOT peptide array binding signal intensity
B1	2540
B3	11.8

molecular target: CaSla1-D1-D2; assay: as above
Method in brief: as §1

Binder	SPOT peptide array binding signal intensity
B1	≤ 0
B3	54.5

molecular target: CaSla1-D3; assay: as above
Method in brief: as §1

Binder	SPOT peptide array binding signal intensity
B1	≤ 0
B3	0.75

molecular target: ScAbp1; assay: as above
Method in brief: as §1

Binder	SPOT peptide array binding signal intensity
B1	≤ 0
B3	11

molecular target: ScBbc1; assay: as above
Method in brief: as §1

Binder	SPOT peptide array binding signal intensity
B1	≤ 0
B3	165

molecular target: ScBem1-D1; assay: as above
Method in brief: as §1

Binder	SPOT peptide array binding signal intensity
B1	≤ 0
B3	6

molecular target: ScBzz1-D1; assay: as above
Method in brief: as §1

Binder	SPOT peptide array binding signal intensity
B1	1
B3	17.5

molecular target: ScBzz1-D2; assay: as above
Method in brief: as §1

Binder	SPOT peptide array binding signal intensity
B1	≤ 0
B3	12.8

molecular target: ScCyk3; assay: as above
Method in brief: as §1

Binder	SPOT peptide array binding signal intensity
B1	≤ 0
B3	≤ 0

molecular target: ScFus1; assay: as above
Method in brief: as §1

Binder	SPOT peptide array binding signal intensity
B1	≤ 0
B3	≤ 0

molecular target: ScHof1; assay: as above
Method in brief: as §1

Binder	SPOT peptide array binding signal intensity
B1	1
B3	0.5

molecular target: ScHse1; assay: as above
Method in brief: as §1

Binder	SPOT peptide array binding signal intensity
B1	≤ 0
B3	37

molecular target: ScLsb1; assay: as above
Method in brief: as §1

Binder	SPOT peptide array binding signal intensity
B1	≤ 0
B3	0.25

molecular target: ScLsb2; assay: as above
Method in brief: as §1

Binder	SPOT peptide array binding signal intensity
B1	≤ 0
B3	35

molecular target: ScLsb3; assay: as above
Method in brief: as §1

Binder	SPOT peptide array binding signal intensity
B1	≤ 0
B3	152

molecular target: ScLsb4; assay: as above
Method in brief: as §1

Binder	SPOT peptide array binding signal intensity
B1	10
B3	5

molecular target: ScMyo3; assay: as above
Method in brief: as §1

Binder	SPOT peptide array binding signal intensity
B1	≤ 0
B3	1610

molecular target: ScMyo5; assay: as above
Method in brief: as §1

Binder	SPOT peptide array binding signal intensity
B1	≤ 0
B3	1320

molecular target: ScNbp2; assay: as above
Method in brief: as §1

Binder	SPOT peptide array binding signal intensity
B1	≤ 0
B3	6790

molecular target: ScPex13; assay: as above
Method in brief: as §1

Binder	SPOT peptide array binding signal intensity
B1	1030
B3	212

molecular target: ScRvs167; assay: as above
Method in brief: as §1

Binder	SPOT peptide array binding signal intensity
B1	≤ 0
B3	59.8

molecular target: ScSho1; assay: as above
Method in brief: as §1

Binder	SPOT peptide array binding signal intensity
B1	5560
B3	≤ 0

molecular target: ScSla1-D1-D2; assay: as above
Method in brief: as §1

Binder	SPOT peptide array binding signal intensity
B1	≤ 0
B3	265

molecular target: ScSla1-D3; assay: as above
Method in brief: as §1

Binder	SPOT peptide array binding signal intensity
B1	3
B3	44

molecular target: SpAbp1-D1; assay: as above
Method in brief: as §1

Binder	SPOT peptide array binding signal intensity
B1	≤ 0
B3	≤ 0

molecular target: SpBbc1; assay: as above
Method in brief: as §1

Binder	SPOT peptide array binding signal intensity
B1	≤ 0
B3	22

molecular target: SpBzz1-D1; assay: as above
Method in brief: as §1

Binder	SPOT peptide array binding signal intensity
B1	≤ 0
B3	258

molecular target: SpBzz1-D2; assay: as above
Method in brief: as §1

Binder	SPOT peptide array binding signal intensity
B1	≤ 0
B3	18.1
B4	≤ 0

molecular target: SpCyk3; assay: as above
Method in brief: as §1

Binder	SPOT peptide array binding signal intensity
B1	1.5
B3	≤ 0
B4	≤ 0

molecular target: SpHof1; assay: as above
Method in brief: as §1

Binder	SPOT peptide array binding signal intensity
B1	1460
B3	1.62
B4	1.25

molecular target: SpHof1-2; assay: as above
Method in brief: as §1

Binder	SPOT peptide array binding signal intensity
B1	1970
B3	2
B4	0.5

molecular target: SpHof1-3; assay: as above
Method in brief: as §1

Binder	SPOT peptide array binding signal intensity
B1	734
B3	34
B4	61.2

molecular target: SpHse1; assay: as above
Method in brief: as §1

Binder	SPOT peptide array binding signal intensity
B1	0.75
B3	70.1
B4	0.5

molecular target: SpLsb1; assay: as above
Method in brief: as §1

Binder	SPOT peptide array binding signal intensity
B1	≤ 0
B3	36.8
B4	623

molecular target: SpLsb4; assay: as above
Method in brief: as §1

Binder	SPOT peptide array binding signal intensity
B1	≤ 0
B3	87.5
B4	6830

molecular target: SpMyo1; assay: as above
Method in brief: as §1

Binder	SPOT peptide array binding signal intensity
B1	≤ 0
B3	2050
B4	≤ 0

molecular target: SpNbp2; assay: as above
Method in brief: as §1

Binder	SPOT peptide array binding signal intensity
B1	≤ 0
B3	264
B4	≤ 0

molecular target: SpPex13; assay: as above
Method in brief: as §1

Binder	SPOT peptide array binding signal intensity
B1	3
B3	≤ 0
B4	2

molecular target: SpRvs167; assay: as above
Method in brief: as §1

Binder	SPOT peptide array binding signal intensity
B1	5.67
B3	13.9
B4	3730

molecular target: SpSla1-D1-D2; assay: as above
Method in brief: as §1

Binder	SPOT peptide array binding signal intensity
B1	≤ 0
B3	≤ 0
B4	2

molecular target: SpSla1-D3; assay: as above
Method in brief: as §1

Binder	SPOT peptide array binding signal intensity
B1	≤ 0
B3	≤ 0
B4	≤ 0
